Compound activity from PubChem.
AmpC inh detg: AmpC beta-lactamase inhibition with detergent present; AID 485294; AmpC hydrolysis of nitrocefin, absorbance 480 nm, 0.01% Triton; Potency, µM (series often up to 114 µM), without a hit: at the top dose activity change, negative = inhibition, most hits filed as inhibitors; 370,000 compounds, 0.041% hits;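 also: potency is read from the fitted curve at half-maximal effect; 0% = no-compound wells and -100% = no-enzyme wells; nearly all actives have a fitted effect of over 25% in size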
Target sequence (P00811 whole entry, looked up): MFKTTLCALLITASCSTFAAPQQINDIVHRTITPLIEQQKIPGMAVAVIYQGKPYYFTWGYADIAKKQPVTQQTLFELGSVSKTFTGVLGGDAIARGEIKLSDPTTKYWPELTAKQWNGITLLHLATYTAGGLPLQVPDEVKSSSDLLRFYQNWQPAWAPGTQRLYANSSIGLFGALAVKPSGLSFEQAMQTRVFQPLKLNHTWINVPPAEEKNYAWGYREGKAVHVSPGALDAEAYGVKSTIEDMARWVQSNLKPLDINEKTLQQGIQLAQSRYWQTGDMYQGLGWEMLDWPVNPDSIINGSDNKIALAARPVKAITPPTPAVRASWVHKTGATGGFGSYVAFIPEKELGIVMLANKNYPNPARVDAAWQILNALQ
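20 mM phosphate pH 7.0 + 0.01% (detergent screen) or 0.0001% Triton X-100; 5.3 nM AmpC reagent; cpd preinc 15 min RT; nitrocefin (800 uM stock) to start; A480 q20 s × 4 min; Activity was normalised to no-enzyme and no-compound control wells.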
FMDV antiviral: antivirals against foot and mouth disease virus; FMDV antiviral cell-based qHTS; 410,000 compounds, 1.2% hits; Potency, µM (titrated, usually from 57.9 µM), without a hit: top-dose activity change, negative = inhibition, actives largely listed as inhibitors; calls by dose curve; tested in HEK293T cells; also: read-out not given here; potency is read from the fitted curve at half-maximal effect; nearly all actives have a fitted effect of over 45% in size
HCV inhibitor: blocks hepatitis C virus; Huh7.5.1 HCVcc-Cre infection, luciferase reporter, 44 h; 340,000 compounds, 3.4% hits; Potency, µM (highest dose often 41.8 µM), inactives show at the highest dose activity change, negative = inhibition, hits mostly inhibitors; also: potency is read from the fitted curve at half-maximal effect
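Cells seeded at 1,000/well and cultured 4 h, then compounds added followed by HCVcc-Cre virus (~0.5 moi). After 44 h further culture, luciferase substrate was added, plates held 15 min at room temperature, and luminescence read for 15 sec.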
HCMV antiviral: inhibitors of human cytomegalovirus. 410,000 compounds, 4.5% hits. activity change, negative = inhibition, % at 57.5 µM. HFF cells, HCMV-luciferase reporter, 72 h; stronger effect = lower value; in the data active = activity change below about -60%; inconclusive = no clear call, values can overlap the other calls; inactive = above about -39%
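Luciferase read-out from HCMV-luciferase-infected HFFs (MOI 1 PFU/cell) 72 h post infection at 37C; compounds added after 16 h cell attachment; activity normalized between buffer-only basal and Salinomycin (10uM) inhibitor controls.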
AmpC no deterg: inhibitors of E. coli AmpC beta-lactamase without detergent. P00811. Potency, µM (highest dose often 57.1 µM), for the others: at the highest dose activity change, negative = inhibition, actives largely listed as inhibitors. 330,000 compounds, 0.52% hits. AID 485341. AmpC nitrocefin hydrolysis, absorbance 480 nm, 0.0001% Triton;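 also: potency is read from the fitted curve at half-maximal effect; plate controls were no compound for no effect and no enzyme for full effect; nearly all actives have a fitted effect of over 20% in size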
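20 mM phosphate pH 7.0 + 0.01% (detergent screen) or 0.0001% Triton X-100; 5.3 nM AmpC reagent; cpd preinc 15 min RT; nitrocefin (800 uM stock) to start; A480 q20 s × 4 min; Activity was normalised to no-enzyme and no-compound control wells.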
Starred values were filed as active, the others as inactive; u = inconclusive; x = no result shown. Only some compounds are listed: those with a hit (about 7.3% of all), similar ones and a draw of the others. Unless noted, calls follow the shape of the dose curve; as a rule, active = well fitted curve in the direction sought with a large enough effect; inconclusive = small, poorly fitted or top-dose-only effect, or another doubt; inactive = no such curve, though single readings can be large; an effect the other way counts as inactive or inconclusive. Unless noted, % is scaled to controls: 0 for no effect and ±100 for the full control effect.

SMILES	AmpC inh detg	FMDV antiviral	HCV inhibitor	HCMV antiviral	AmpC no deterg
O=C(Nc1ccc(S(=O)(=O)N2CCCC2)cc1)C1CCCN1C(=O)c1cccs1 (stereo not given)	4.1%	-6.2%	3.5%	-100.6*	-18.5%
CCOC(=O)N1CCN(C(=O)CN(c2cc(Cl)ccc2OC)S(=O)(=O)c2ccccc2)CC1	u	28.7%	-7.2%	-92.3*	168.1%
CC1(c2ccc(OC(F)F)cc2)NC(=O)N(CC(=O)NCCC2=CCCCC2)C1=O (stereo not given)	u	-27.6%	-9.3%	-24.0	27.6%
COc1ccc(/C=N/NC(=O)c2ccc(F)cc2)cc1CN1CCc2cc(OC)c(OC)cc2C1C (stereo not given)	2.2%	-2.4%	u	23.0	74.5%
Cc1ccc(-c2nn(-c3ccccc3)cc2CN(Cc2ccccc2)C(=O)c2ccco2)o1	-14.2%	28.2µM*	10µM*	-75.6*	-22.1%
COc1cc(/C=C/c2cccc[n+]2C)ccc1OCC(=O)Nc1cccc(Cl)c1	-7.7%	9.6%	-5.1%	-69.9*	29.3%
COc1cc(/C=N/Nc2ccc(C(=O)O)cc2)cc(OC)c1OC	1.0%	12.8%	29.7%	69.1	-10.2%
O=C1C=C(c2ccc(F)c(Cl)c2)C[C@@H](c2ccc(F)cc2)C1	-5.2%	-23.1%	-15.9%	42.6	-20.9%
CC(C)CC(=NNC(=O)c1ccncc1)c1cc(Cl)ccc1O	x	u	2.51µM*	-97.2*	x
COc1ccccc1C1CCN(Cc2cccc3ccccc23)CC1	u	u	7.94µM*	-9.4	-11.0%
O=C(CCN1Cc2ccccc2OC(c2ccccc2F)C1)N1CCC(N2CCCC(O)C2)CC1 (stereo not given)	x	7.3%	x	x	x
CC1S/C(=C(\C#N)C(=O)NCc2ccco2)N(c2ccc(F)cc2)C1=O (stereo not given)	u	-11.1%	4.2%	-96.8*	-13.9%
COc1ccc(NC(=O)CN(C)C(=O)c2sc3ccccc3c2Cl)cc1	u	-0.2%	u	-38.1	-24.3%
COc1ccc(Sc2cccc3c2S(=O)(=O)N([C@H](C)c2ccccc2)C[C@@H](COCc2ccccc2)O3)cc1OC	x	x	x	-27.1	x
CC(OC(=O)c1cccc(NS(C)(=O)=O)c1)C(=O)Nc1ccc2c(c1)OCO2 (stereo not given)	u	u	7.08µM*	2.6	-11.9%
CCCn1c(=NC(=O)CS(=O)(=O)c2ccccc2)sc2cc(S(C)(=O)=O)ccc21	0.0%	-11.6%	8.7%	u	-18.3%
Cc1cccc(N2CCN(C(=O)CCCCCn3c(=S)[nH]c4ccc(N5CCOCC5)cc4c3=O)CC2)c1C	-0.1%	u	u	-33.5	-25.0%
COc1cccc(C(=O)Nc2cccc(NC(=O)c3ccc(Cl)cc3Cl)c2)c1	6.4%	-5.1%	x	u	x
COc1cc(C2C(C(=O)Nc3ccccc3C)=C(C)Nc3nc(SCc4cc(C)ccc4C)nn32)ccc1O (stereo not given)	1.3%	-22.4%	x	-74.3*	x
CCc1sc(C(=O)N2CCN(c3ncccn3)CC2)cc1Br	-3.3%	-25.5%	-8.9%	-21.4	-6.1%
COc1ccc(NC(=O)CSc2nc(C)c3c(c2C#N)CCCC3)cc1	u	-16.7%	-28.7%	u	-26.9%
CCS(=O)(=O)N1CCc2cc(C(=O)Nc3cc([N+](=O)[O-])ccc3C)ccc21	-1.8%	u	x	-9.1	x
CSc1nc(SCC(=O)NC(c2ccccc2)c2ccccc2)c2c3c(sc2n1)CN(C)CC3	-8.3%	-1.1%	1.78µM*	-29.3	16.3%
CC(C)(C)N1C(=O)c2ccccc2NC(=O)C1C(=O)Nc1ccc(N2CCOCC2)cc1 (stereo not given)	x	-10.7%	x	-3.3	x
O=C1COc2ccc(C(=O)CCl)cc2N1	-4.7%	25.1µM*	u	-10.3	-9.6%
SMILES	AmpC inh detg	FMDV antiviral	HCV inhibitor	HCMV antiviral	AmpC no deterg
CC(C)(C)c1ccc(NC(=O)c2cc[n+]([O-])cc2)cc1	1.2%	16.7%	3.9%	u	13.5%
O=C1NC(=Nc2ccc3ccccc3c2)S/C1=C/c1ccco1	2.1%	28.7%	-21.3%	-14.5	31.6µM*
O=C1NC(=Nc2ccc(O)cc2)S/C1=C/c1ccco1	0.5%	4.8%	u	-1.1	10µM*
COc1ccc(NC(=O)CN(C)C(=O)C2CC(=O)N(Cc3ccc(C)cc3)C2)cc1 (stereo not given)	-2.7%	-10.6%	-11.1%	7.2	4.2%
NC(=O)C[C@H](N)c1cn([C@@H](CC(N)=O)C(=O)N2CCNCC2)nn1	-11.1%	-10.7%	27.4%	-60.1*	-20.8%
CC(=NNC(=O)c1ccncc1)c1ccc2ccccc2c1O	x	-1.7%	u	-76.7*	x
COc1ccc(CNC(=O)c2cccc3c(-c4cnn(C)c4)coc23)cc1OC	x	15.8µM*	x	u	x
O=C(NCC(=O)N(c1cccnc1)C(C(=O)NC1CCCCC1)c1ccccc1F)c1ccco1 (stereo not given)	-0.3%	-0.4%	25.5%	94.6	0.2%
COc1ccccc1C1CCN(Cc2ccc(Cl)cc2Cl)CC1	-1.0%	-13.6%	-13.8%	-1.3	-17.5%
Cc1cccc(N2CCN(C(=O)c3cccc(N4CCCC4=O)c3)C(C)C2)c1 (stereo not given)	1.3%	u	u	u	67.1%
CC(C)(C)CC(=O)NC(=S)NCc1ccccc1	9.5%	0.8%	3.6%	3.7	-29.9%
Cc1ccc(C23CC4CC(CC(NC(=O)N5CCN(C)CC5)(C4)C2)C3)cc1	-10.7%	-29.5%	12.6µM*	-5.9	187.8%
COc1cc2c(c3c1c(=O)c1cccc(F)c1n3C)C=CC(C)(C)O2	x	x	x	-13.5	x
COc1ccc(NC(=O)C(Cc2ccccc2)NS(=O)(=O)c2ccc3c(c2)CCC(=O)N3)c(OC)c1 (stereo not given)	-2.7%	-9.0%	x	-101.8*	x
COc1ccc(C2CC(c3ccccc3)=NN2S(=O)(=O)c2ccccc2)cc1 (stereo not given)	3.0%	-3.5%	12.6µM*	-39.5	-21.1%
COc1cccc(-c2ccc3c(c2)O[C@H](CN(C)C(=O)c2ccccc2F)[C@H](C)CN([C@H](C)CO)S3(=O)=O)c1	x	47.2%	x	-7.5	x
CCC(C)c1ccccc1N1CC(C(=O)N2CCN(C(=O)c3ccco3)CC2)CC1=O (stereo not given)	-7.0%	-19.6%	3.0%	-14.7	98.8%
Cc1ccc(C)c(Cn2c(SCC(=O)N(C)Cc3ccccc3)nc3ccccc32)c1	9.1%	-16.4%	x	-18.7	x
Cc1cccc(N2CCN(C(=O)c3ccc(N4CCCC4=O)cc3)CC2C)c1 (stereo not given)	-3.3%	31.6µM*	u	-17.9	104.6%
c1ccc2sc(SCSc3nc4ccccc4s3)nc2c1	-7.6%	54.5%	5.6%	-19.6	-22.3%
COc1cc(SC)ccc1C(=O)Nc1nc2ccccc2[nH]1	u	0.0355µM*	-14.8%	-98.2*	-8.4%
COc1ccc(C)cc1-n1nnc(S(=O)(=O)c2ccc(C)cc2)c1C	-4.3%	-1.1%	x	-23.5	x
COc1ccc(-c2coc3c(C(=O)NCCc4ccccc4)cccc23)c(C)c1	x	-22.0%	x	-26.5	x
CC(C)C[C@@H]1COc2cccc(NC3CC3)c2S(=O)(=O)N1	x	x	x	-35.1	x
C/C(=N\NC(=O)c1cccc2ccccc12)c1cccnc1	2.1%	-1.6%	-6.5%	2.3	-24.6%
